Assay results published in PubChem BioAssay (NCATS).
Values joined by “and” are separate entries in the source; they are usually repeats but may differ in a detail not shown here. Identical values can stand only once. Records with an inconclusive call do not appear. Active and inactive are the calls of the source. Unless noted, calls come from the whole dose curve; as a rule, active = well fitted curve in the direction sought with a large enough effect; inconclusive = small, poorly fitted or top-dose-only effect, or another doubt; inactive = no such curve, though single readings can be large; an effect the other way counts as inactive or inconclusive.

How the values were obtained:
[1] = biological target: Cytochrome P450 1A2 (Homo sapiens) (UniProt P05177); assay: p450-cyp1a2 (AID 410; calls by dose curve;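 note: -100% = full effect of reference inhibitor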)
Method in brief: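 20nM CYP1A2 with 100uM Luciferin-ME (at Km) in 100mM KPO4; compound preincubated 10 min, NADPH regeneration added, 60 min at room temperature. Luciferin quantified by luminescence after detection reagent; normalized to 57 uM furafylline.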

[2] = biological target: Glucocorticoid receptor (Homo sapiens) (UniProt P04150); assay: GR-GFP Redistribution (AID 450;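 active = compounds whose dose series gives a full or clear partial fitted curve of increased nuclear translocation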; note: potency is the fitted concentration of half-maximal effect); conditions: U2OS GR-GFP nuclear translocation, laser cytometry, 2 h
[3] = biological target: Glucocorticoid receptor (Homo sapiens) (UniProt P04150); assay: GR-EFC Redistribution (AID 451; calls by dose curve; note: potency is the fitted concentration of half-maximal effect); conditions: CHO-K1 GR-EFC translocation, beta-gal luminescence, 2 h
Method in brief: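 CHO-K1 cells expressing nuclear EA and GR-ED fragments of b-gal; compounds titrated up to 46 uM final, 2 h at 37 C. GR nuclear translocation read as complemented b-gal luminescence after 1 h RT detection.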

[4] = biological target: Mitogen-activated protein kinase 10 (Mus musculus) (UniProt Q61831); assay: JNK3 AlphaScreen Assay (AID 530; active = well fitted curve in either direction with a large enough effect, not every such curve was filed as active;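 note: kinase came from lysate of stimulated human HepG2 cells; signal reports phosphorylation of biotinylated GST-cJun 1-79 at Ser73 with 10 µM ATP; % is set by controls: 0 for no effect and ±100 for the full control effect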)
Method in brief: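 Pre-activated (IL-1β/TNFα) JNK3 in HepG2 lysates phosphorylates biotin-GST-cJun(1-79), 10 uM ATP; anti-phospho-cJun(Ser73) AlphaScreen read at room temperature, pH 7.6 Tris buffer. Compounds pre-incubated 15 min as titrations.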

[5] = biological target: 3',5'-cyclic-AMP phosphodiesterase 4B (Homo sapiens) (UniProt Q07343); assay: qHTS Assay for Inhibitors of PDE-IV (AID 607; active = well fitted activation curve with a large enough effect in the main read-out, with a control signal flat, not every such curve was filed as active; note: % of control where 0% means no effect)
Method in brief: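 Live HEK293 cells with a modified cyclic nucleotide-gated (CNG) channel report intracellular cAMP via membrane-potential dye fluorescence (ex 535/em 590 nm). Endogenous PDE-IV was targeted. Compounds were tested at up to 22.9 uM final; RO 20-1724 100 uM served as control.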

[6] = biological target: Cytochrome P450 2C19 (Homo sapiens) (UniProt P33261); assay: qHTS Assay for Inhibitors and Substrates of Cytochrome P450 2C19 (AID 899); note: % is set by controls: 0 for no effect and ±100 for the full control effect; nearly all actives have a fitted effect of over 60% in size
Method in brief: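 Luminescent read-out of luciferin formed from Luciferin-H EGE (10uM, equal to KM). Enzyme 5nM in 50mM KPO4; compound added, 10 min at 37C, then NADPH regenerating system for 60 min at 37C. Full inhibition defined by 57uM ketoconazole.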

[7] = qHTS Assay for Lipid Storage Modulators (AID 1519; calls by dose curve); conditions: Drosophila S3 cells, BODIPY lipid droplet/cell ratio, laser cytometry, cells loaded with oleic acid; for activity change, negative = inhibition: at 57.5 µM (top of the series)
Method in brief: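 Cells seeded at 5,000 per well were treated with compounds over a concentration series and loaded with oleic acid (400 uM, as added). Lipid droplet fluorescence (488 nm excitation, 500-530 nm channel) was read by laser-scanning cytometry and normalized to 20 uM Triacsin C.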

[8] = biological target: Ubiquitin carboxyl-terminal hydrolase 1 (Homo sapiens) (UniProt O94782); assay: Inhibitors of USP1/UAF1: Pilot qHTS (AID 504865);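 note: rhodamine fluorescence freed from ubiquitin-rhodamine substrate followed over time; top concentration of the series differs between compounds; % is set by controls: 0 for no effect and ±100 for the full control effect; nearly all actives have a fitted effect of over 35% in size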
Method in brief: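 USP1/UAF1 complex at 1 nM preincubated 15 min at room temperature with compound, then Ub-Rho substrate added at 150 nM final. Fluorescence (480/540 nm) read kinetically in 50 mM HEPES pH 7.8, 0.5 mM EDTA, 1 mM TCEP, 0.1 mg/ml BSA, 0.01% Tween-20.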

[9] = biological target: DNA dC->dU-editing enzyme APOBEC-3G (Homo sapiens) (UniProt Q9HC16); assay: qHTS for inhibitors of Vif-A3G interactions: Validation (AID 588379); note: 0% is about no effect
Method in brief: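 HeLa cells stably expressing Vif and A3G-eYFP, 700 cells/well, incubated overnight at 37 deg C, then exposed to compound overnight at 37 deg C. Inhibition of Vif-mediated degradation read as increased yellow fluorescence (Ex 488/Em 500-530) by laser-scanning cytometry.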

[10] = tested on: Zika virus NS2B-NS3 protease; assay: Primary screen GU AMC qHTS for Zika virus inhibitors (AID 1347154);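 note: 0% = no-inhibitor control and -100% = no-enzyme control; nearly all actives have a fitted effect of over 70% in size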
Method in brief: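 Unlinked Zika NS2B hydrophilic domain–NS3 protease complex at 25 nM in 10 mM Tris-HCl pH 8.0, 0.01% Tween 20, with an AMC peptide substrate. Fluorescence change (340/450 nm) over 15 min at room temperature, normalized to controls, fitted to 4-parameter Hill.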

[11] = AP1 Signaling Pathway (AID 357; active = well fitted curve in either direction with a large enough effect, not every such curve was filed as active;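 note: ME-180 reporter cells stimulated with EGF at its EC50 level; % is set by controls: 0 for no effect and ±100 for the full control effect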); conditions: ME-180 AP-1-bla reporter, EGF-induced, beta-lactamase ratio, 5 h
Method in brief: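 Modulation of EGF-driven AP-1 transcription was assessed with a beta-lactamase reporter in ME-180 cells. Compound and EC50 EGF were co-incubated 5 hours at 37 °C before 2.5-hour CCF4 loading at room temperature and dual-emission reading.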

[12] = NFAT Signaling Pathway (AID 444; active = well fitted curve in either direction with a large enough effect, not every such curve was filed as active;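 note: carbachol stimulus at about its EC50 of 1 µM final; % is set by controls: 0 for no effect and ±100 for the full control effect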); conditions: Jurkat NFAT-bla M1, carbachol, beta-lactamase ratio, 5 h
Method in brief: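 Jurkat cells with NFAT-driven β-lactamase reporter and co-expressed M1 receptor, stimulated with carbachol (final 1 uM, ~EC50), compound titration, 5 h at 37 °C. CCF4 loaded 1 h at RT; 460/530 nm ratio gave %activity and AC50.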

[13] = Stat Signaling Pathway (AID 446; active = well fitted curve in either direction with a large enough effect, not every such curve was filed as active;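 note: ME-180 cervical cancer cells given 40 pM IL-6 alongside compound; SIE-controlled beta-lactamase reporter measured as 460/530 nm FRET emission ratio; % is set by controls: 0 for no effect and ±100 for the full control effect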); conditions: ME-180 (cervical carcinoma) SIE beta-lactamase reporter, IL-6 stimulated, 5 h
Method in brief: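 IL-6/STAT signaling read in ME-180 cells via an SIE beta-lactamase reporter. Stimulus was 40 pM IL-6 (its AC50) for 5 hrs, so both activation and inhibition register.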

[14] = biological target: Guanine nucleotide-binding protein G(i) subunit alpha-1 (Homo sapiens) (UniProt P63096); assay: qHTS Assay for Inhibitors of RGS12 GoLoco Motif Activity (Green Fluorophore) (AID 879);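 note: 0% = labeled peptide with Gαi1 and full inhibition = labeled peptide alone without protein; negative values mean loss of peptide binding seen as reduced polarization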
Method in brief: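 Fluorescence polarization assay: 50 nM Gαi1 with 10 nM FITC-labeled RGS12 GoLoco peptide in 10 mM Tris pH 7.5, 150 mM NaCl, 0.1 mM GDP, 0.05% NP40, 10 min at room temperature with compound.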

[15] = biological target: Cytochrome P450 2C9 (Homo sapiens) (UniProt P11712); assay: qHTS Assay for Inhibitors and Substrates of Cytochrome P450 2C9 (AID 883); note: % is set by controls: 0 for no effect and ±100 for the full control effect; nearly all actives have a fitted effect of over 60% in size
Method in brief: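 10nM CYP2C9 + 100uM Luciferin-H (=KM), 25mM KPO4; cpd 10 min 37C; NADPH regen, 60 min 37C; stop/detect with P450 Glo-Buffer 20 min; luminescence. Norm. to 57uM sulphaphenazole as full inhibition.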

[16] = biological target: Cytochrome P450 2D6 (Homo sapiens) (UniProt P10635); assay: qHTS Assay for Inhibitors and Substrates of Cytochrome P450 2D6 (AID 891); note: potency is the fitted concentration of half-maximal effect; nearly all actives have a fitted effect of over 60% in size
Method in brief: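 Human CYP2D6 (5 nM) with 30 uM Luciferin-ME EGE (at Km) in 100 mM KPO4, compound preincubated 10 min, then NADPH regeneration system for 60 min at room temperature. Luciferin read by luminescence; normalized to 1.43 uM quinidine.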

[17] = qHTS Assay for Identification of Small Molecule Agonists for Thrombopoietin (TPO) Signaling Pathway (AID 917); note: % is set by controls: 0 for no effect and ±100 for the full control effect
Method in brief: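 Murine Ba/F3 cells expressing human TPO receptor and GPIIb-promoter luciferase, IL-3-starved overnight, given compound plus TPO at 26 pM (EC50). After 24 h at 37 C, 5% CO2, luminescence read.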

[18] = biological target: Pyruvate kinase (Leishmania mexicana) (UniProt Q27686); assay: qHTS Validation Assay for Inhibitors of Leishmania Mexicana Pyruvate Kinase (AID 945);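 note: 0% = DMSO only neutral control wells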
Method in brief: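 Pyruvate kinase activity of E451W LmPYK (0.2 nM) was followed as ATP output after 1 h at room temperature with 0.5 mM PEP and 0.1 mM ADP, detected by PKLight luminescence.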

[19] = biological target: Pyruvate kinase PKM (Homo sapiens) (UniProt P14618); assay: qHTS Assay for Activators of Human Muscle Pyruvate Kinase (AID 954; active = well fitted curve in the direction sought with a large enough effect, not every such curve was filed as active;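 note: 0% = uninhibited enzyme and -100% = no enzyme or full thiadiazolimine inhibition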)
Method in brief: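 Enzyme was run at intermediate activity so both inhibitors and activators could be detected. ATP formed from ADP and PEP by 0.1 nM human PKM2 during a 1 h room-temperature incubation was quantified by coupled luciferase luminescence.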

[20] = biological target: Alpha-galactosidase A (Homo sapiens) (UniProt P06280); assay: Counterscreen for Glucocerebrosidase Inhibitors: qHTS Assay for Human alpha-Galactosidase at pH 4.5 (AID 992); note: 0% is about no effect
Method in brief: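 Read-out is 4-methylumbelliferone fluorescence (365 nm excitation, 440 nm emission) after a pH 10 NaOH/glycine stop. Reactions held 2 nM enzyme and 80 uM substrate at pH 4.5 for 20 min at room temperature.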

[21] = biological target: alpha-glucosidase (Oryza sativa, rice) (UniProt Q653V4); assay: Counterscreen for Glucocerebrosidase Inhibitors: qHTS Assay for Rice alpha-Glucosidase at pH 5.0 (AID 997);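 note: 0% = full activity with enzyme and -100% = basal without enzyme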
Method in brief: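 Rice alpha-glucosidase (4 nM final) with 400 uM 4-methylumbelliferyl-alpha-D-glucopyranoside in citrate buffer pH 5.0, 20 min at room temperature, stopped at pH 10; fluorescence 365/440 nm, compounds 0.7 nM–77 uM, AC50 from Hill fits.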

[22] = measured here: cell count channel max response
[23] = measured here: lipid channel max response

DNA dC->dU-editing enzyme APOBEC-3G (Homo sapiens), sequence (Q9HC16 whole entry, looked up): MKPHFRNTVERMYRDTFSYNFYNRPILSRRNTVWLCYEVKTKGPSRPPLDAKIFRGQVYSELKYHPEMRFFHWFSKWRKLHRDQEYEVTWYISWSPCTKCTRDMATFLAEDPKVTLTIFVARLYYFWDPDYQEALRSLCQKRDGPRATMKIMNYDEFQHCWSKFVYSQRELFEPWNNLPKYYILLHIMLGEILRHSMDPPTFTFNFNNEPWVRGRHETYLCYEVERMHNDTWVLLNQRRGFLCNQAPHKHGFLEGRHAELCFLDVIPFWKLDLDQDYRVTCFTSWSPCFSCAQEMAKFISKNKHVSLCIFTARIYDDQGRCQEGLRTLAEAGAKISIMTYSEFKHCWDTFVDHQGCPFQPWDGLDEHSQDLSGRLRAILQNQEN
Cytochrome P450 2D6 (Homo sapiens), sequence (P10635 whole entry, looked up): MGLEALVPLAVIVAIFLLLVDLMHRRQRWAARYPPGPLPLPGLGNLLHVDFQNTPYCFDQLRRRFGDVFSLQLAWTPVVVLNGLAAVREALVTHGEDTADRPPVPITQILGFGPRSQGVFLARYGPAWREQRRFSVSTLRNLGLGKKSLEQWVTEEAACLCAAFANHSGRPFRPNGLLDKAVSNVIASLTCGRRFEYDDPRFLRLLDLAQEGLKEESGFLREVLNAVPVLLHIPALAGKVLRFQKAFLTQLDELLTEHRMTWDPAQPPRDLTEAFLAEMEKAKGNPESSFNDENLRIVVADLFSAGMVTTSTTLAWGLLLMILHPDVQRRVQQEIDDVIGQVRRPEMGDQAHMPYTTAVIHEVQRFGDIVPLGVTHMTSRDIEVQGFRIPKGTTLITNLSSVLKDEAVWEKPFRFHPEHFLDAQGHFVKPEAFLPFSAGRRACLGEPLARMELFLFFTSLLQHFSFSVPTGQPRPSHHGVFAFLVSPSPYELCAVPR
Cytochrome P450 1A2 (Homo sapiens), sequence (P05177 whole entry, looked up): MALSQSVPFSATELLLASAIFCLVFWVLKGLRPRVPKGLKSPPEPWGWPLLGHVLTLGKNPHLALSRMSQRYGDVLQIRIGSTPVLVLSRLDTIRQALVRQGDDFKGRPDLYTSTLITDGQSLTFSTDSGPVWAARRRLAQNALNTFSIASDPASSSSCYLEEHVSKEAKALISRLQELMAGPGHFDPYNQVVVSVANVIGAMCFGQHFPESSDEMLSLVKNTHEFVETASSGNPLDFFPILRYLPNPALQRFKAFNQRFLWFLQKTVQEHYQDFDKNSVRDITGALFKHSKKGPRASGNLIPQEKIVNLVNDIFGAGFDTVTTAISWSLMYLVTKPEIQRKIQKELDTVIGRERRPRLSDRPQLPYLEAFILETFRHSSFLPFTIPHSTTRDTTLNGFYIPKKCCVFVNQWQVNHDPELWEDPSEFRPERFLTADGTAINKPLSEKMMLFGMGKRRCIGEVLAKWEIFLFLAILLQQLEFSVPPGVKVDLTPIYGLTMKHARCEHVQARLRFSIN
Glucocorticoid receptor (Homo sapiens), sequence (P04150 whole entry, looked up, the tested form may be a part): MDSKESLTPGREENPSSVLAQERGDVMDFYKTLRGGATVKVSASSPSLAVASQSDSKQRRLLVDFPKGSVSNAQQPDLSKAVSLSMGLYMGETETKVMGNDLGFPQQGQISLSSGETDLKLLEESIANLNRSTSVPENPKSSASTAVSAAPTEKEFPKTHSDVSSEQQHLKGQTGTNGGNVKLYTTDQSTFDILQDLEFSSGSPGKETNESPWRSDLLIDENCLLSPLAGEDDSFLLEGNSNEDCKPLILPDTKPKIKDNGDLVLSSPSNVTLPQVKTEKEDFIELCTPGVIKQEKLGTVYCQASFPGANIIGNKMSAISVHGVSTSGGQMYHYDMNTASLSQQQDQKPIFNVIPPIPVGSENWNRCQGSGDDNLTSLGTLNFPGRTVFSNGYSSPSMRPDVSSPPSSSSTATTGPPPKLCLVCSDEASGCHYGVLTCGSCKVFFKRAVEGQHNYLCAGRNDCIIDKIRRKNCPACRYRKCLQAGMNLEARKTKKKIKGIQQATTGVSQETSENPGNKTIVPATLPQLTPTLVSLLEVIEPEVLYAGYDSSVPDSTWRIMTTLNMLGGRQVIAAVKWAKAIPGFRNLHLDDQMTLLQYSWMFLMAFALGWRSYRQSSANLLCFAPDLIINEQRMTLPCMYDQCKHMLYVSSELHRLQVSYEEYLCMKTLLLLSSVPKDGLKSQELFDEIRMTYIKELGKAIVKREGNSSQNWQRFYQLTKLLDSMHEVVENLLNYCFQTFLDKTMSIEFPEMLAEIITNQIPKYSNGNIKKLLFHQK
3',5'-cyclic-AMP phosphodiesterase 4B (Homo sapiens), sequence (Q07343 whole entry, looked up): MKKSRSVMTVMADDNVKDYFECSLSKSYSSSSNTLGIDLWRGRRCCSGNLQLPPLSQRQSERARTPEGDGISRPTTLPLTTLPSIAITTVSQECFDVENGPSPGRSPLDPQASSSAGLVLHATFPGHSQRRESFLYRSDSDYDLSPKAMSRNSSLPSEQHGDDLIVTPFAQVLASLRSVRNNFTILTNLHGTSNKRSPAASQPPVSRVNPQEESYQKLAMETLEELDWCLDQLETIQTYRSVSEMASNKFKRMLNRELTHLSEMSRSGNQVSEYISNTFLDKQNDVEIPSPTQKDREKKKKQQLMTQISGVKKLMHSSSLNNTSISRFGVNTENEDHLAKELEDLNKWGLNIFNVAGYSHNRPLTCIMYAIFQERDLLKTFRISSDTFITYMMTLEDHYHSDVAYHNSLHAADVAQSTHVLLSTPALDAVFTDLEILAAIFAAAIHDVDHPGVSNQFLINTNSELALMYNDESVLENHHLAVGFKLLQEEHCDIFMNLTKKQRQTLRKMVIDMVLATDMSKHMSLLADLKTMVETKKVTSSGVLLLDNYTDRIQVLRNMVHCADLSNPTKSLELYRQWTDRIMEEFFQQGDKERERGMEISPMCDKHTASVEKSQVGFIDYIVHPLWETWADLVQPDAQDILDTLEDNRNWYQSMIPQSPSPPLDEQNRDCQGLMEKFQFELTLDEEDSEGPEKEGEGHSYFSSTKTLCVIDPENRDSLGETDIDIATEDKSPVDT
Ubiquitin carboxyl-terminal hydrolase 1 (Homo sapiens), sequence (O94782 whole entry, looked up): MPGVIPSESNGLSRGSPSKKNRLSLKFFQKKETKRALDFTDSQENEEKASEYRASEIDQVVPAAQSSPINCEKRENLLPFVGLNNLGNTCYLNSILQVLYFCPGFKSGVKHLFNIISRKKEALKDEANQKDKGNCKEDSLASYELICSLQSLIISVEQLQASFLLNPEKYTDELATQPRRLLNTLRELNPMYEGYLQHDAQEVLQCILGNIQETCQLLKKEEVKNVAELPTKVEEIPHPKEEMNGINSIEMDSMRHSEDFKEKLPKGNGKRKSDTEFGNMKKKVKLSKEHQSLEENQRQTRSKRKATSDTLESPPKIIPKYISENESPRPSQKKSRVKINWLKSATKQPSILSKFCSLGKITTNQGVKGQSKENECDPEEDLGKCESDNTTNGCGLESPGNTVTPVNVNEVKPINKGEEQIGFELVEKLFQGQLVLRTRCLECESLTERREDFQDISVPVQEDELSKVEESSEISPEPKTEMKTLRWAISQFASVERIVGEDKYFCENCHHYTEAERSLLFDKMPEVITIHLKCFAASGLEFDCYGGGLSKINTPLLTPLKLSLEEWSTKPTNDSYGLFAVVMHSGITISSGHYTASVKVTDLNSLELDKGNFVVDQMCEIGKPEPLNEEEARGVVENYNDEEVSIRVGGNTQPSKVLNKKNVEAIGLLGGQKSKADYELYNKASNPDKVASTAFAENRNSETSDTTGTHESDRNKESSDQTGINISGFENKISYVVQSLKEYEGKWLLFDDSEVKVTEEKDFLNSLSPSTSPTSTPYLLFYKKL
Cytochrome P450 2C19 (Homo sapiens), sequence (P33261 whole entry, looked up): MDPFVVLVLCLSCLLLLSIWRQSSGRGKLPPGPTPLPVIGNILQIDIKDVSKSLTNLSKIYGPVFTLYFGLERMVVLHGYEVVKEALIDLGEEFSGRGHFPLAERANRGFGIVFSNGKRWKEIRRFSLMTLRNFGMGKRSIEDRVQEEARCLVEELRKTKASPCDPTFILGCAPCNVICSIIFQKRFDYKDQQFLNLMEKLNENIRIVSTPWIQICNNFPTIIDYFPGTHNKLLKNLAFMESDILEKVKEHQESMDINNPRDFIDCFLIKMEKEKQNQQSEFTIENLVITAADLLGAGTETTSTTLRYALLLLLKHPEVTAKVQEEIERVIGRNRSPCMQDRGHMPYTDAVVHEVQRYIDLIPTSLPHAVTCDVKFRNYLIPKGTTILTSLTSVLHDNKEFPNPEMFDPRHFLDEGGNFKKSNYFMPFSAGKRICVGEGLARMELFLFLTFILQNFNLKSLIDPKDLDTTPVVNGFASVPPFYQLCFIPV
Cytochrome P450 2C9 (Homo sapiens), sequence (P11712 whole entry, looked up): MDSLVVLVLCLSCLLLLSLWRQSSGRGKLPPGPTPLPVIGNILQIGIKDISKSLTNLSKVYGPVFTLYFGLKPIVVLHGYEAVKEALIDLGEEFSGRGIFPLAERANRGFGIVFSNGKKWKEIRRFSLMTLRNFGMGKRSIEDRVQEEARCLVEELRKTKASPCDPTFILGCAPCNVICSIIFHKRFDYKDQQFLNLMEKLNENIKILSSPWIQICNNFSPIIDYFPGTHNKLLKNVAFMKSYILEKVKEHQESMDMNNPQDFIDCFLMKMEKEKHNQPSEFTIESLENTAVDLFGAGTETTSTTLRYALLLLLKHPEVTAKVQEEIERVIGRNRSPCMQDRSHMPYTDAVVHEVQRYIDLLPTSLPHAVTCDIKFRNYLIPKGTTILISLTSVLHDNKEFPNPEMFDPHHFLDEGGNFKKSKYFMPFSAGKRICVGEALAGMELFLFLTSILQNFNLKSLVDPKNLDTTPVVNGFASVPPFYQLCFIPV

CCNCCCNCCCNCCCNCC
-26.1%: max response [7, 22]
inactive: Potency [1] | Potency [2] > 46 µM | Potency [3] > 46 µM | Potency [4] | Potency [5] | Potency [6] | activity change, negative = inhibition [7] -4.07% | Potency [8] | Potency [9] | Potency [10]
-12.2%: max response [7, 23]

N[C@H]1CCN(O)C1=O
inactive: Potency [2] > 46 µM | Potency [3] > 46 µM | Potency [4] | activity change, negative = inhibition [7] -6.49% | Potency [8] | Potency [9] | Potency [10]
-12.7%: max response [7, 23]
-8.46%: max response [7, 22]

CNC(=O)Oc1ccc2c(c1)[C@@]1(C)CCN(C)[C@@H]1N2C
active: Potency [16] 1.26 µM and 79.4 nM and 251 nM
inactive: activity change, negative = inhibition ([11]; at 17.2 µM (top of the series)) -5.3% | activity change, negative = inhibition ([11]; at 38 µM (top of the series)) 6.53% | Potency [1] | activity change, negative = inhibition ([12]; at 17.2 µM (top of the series)) -2.84% | activity change, negative = inhibition ([12]; at 38 µM (top of the series)) -3.73% | activity, negative = inhibition ([13]; at 17.2 µM (top of the series)) 5.27% | activity, negative = inhibition ([13]; at 38 µM (top of the series)) -23.2% | Potency [4] | Potency [5] | outcome [14] | Potency [15] | Potency [6] | Potency [17] | Potency [18] | outcome [19] | outcome [20] | outcome [21] | Potency [9] | Potency [10]
